# The supplement of paper PMC8728848
# The sample as a whole holds a higher share of the strongest signals than the screen did.
# B1: Mindin (Homo sapiens), Q9BUD6 (protein)
# chain: MENPSPAAALGKALCALLLATLGAAGQPLGGESICSARALAKYSITFTGKWSQTAFPKQYPLFRPPAQWSSLLGAAHSSDYSMWRKNQYVSNGLRDFAERGEAWALMKEIEAAGEALQSVHEVFSAPAVPSGTGQTSAELEVQRRHSLVSFVVRIVPSPDWFVGVDSLDLCDGDRWREQAALDLYPYDAGTDSGFTFSSPNFATIPQDTVTEITSSSPSHPANSFYYPRLKALPPIARVTLVRLRQSPRAFIPPAPVLPSRDNEIVDSASVPETPLDCEVSLWSSWGLCGGHCGRLGTKSRTRYVRVQPANNGSPCPELEEEAECVPDNCV
# B2: NcCVNHO (Neurospora crassa), Q7S6U4 (protein)
# chain: MSFHVTAEDARIEVRDNRTILFARLRREDGEWNDASYELDQIIGNNDGHFQWGGQNFTETAEDIRFHPKEGAAEQPILRARLRDCNGEFHDRDVNLTEIVENVNGEFQAKF
# Assays:
# Assay in all cases: glycan array binding signal (z-score within array); higher = stronger binding
# Settings in all cases: glycan notation: IUPAC condensed, linker removed
# Fuc(a1-2)Gal = molecular target: Fuc(a1-2)Gal
# Procedure, shortened: (§1)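 The Consortium for Functional Glycomics database supplied 3228 glycan arrays, of which those lacking an available protein sequence were dropped. The binding signal, a within-array Z-score, was averaged across arrays of the same protein sequence and across linkers. Negative scores can be read as non-binding.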
# [1] = molecular target: Fuc(a1-2)Gal(b1-4)GlcNAc(b1-3)Gal(b1-4)GlcNAc
# Procedure, shortened: as §1
# [2] = molecular target: Fuc(a1-2)Gal(b1-4)[Fuc(a1-3)]GlcNAc
# Procedure, shortened: as §1
# [3] = molecular target: Fuc(a1-2)Gal(b1-4)[Fuc(a1-3)]GlcNAc(b1-3)Gal(b1-4)[Fuc(a1-3)]GlcNAc
# Procedure, shortened: as §1
# [4] = molecular target: Fuc(a1-2)[Gal(a1-3)]Gal(b1-4)[Fuc(a1-3)]GlcNAc
# Procedure, shortened: as §1
# [5] = molecular target: Fuc(a1-2)[GalNAc(a1-4)]Gal(b1-4)GlcNAc
# Procedure, shortened: as §1
# [6] = molecular target: Fuc(a1-3)[Gal(b1-4)]GlcNAc(b1-4)Gal(b1-4)[Fuc(a1-3)]GlcNAc
# Procedure, shortened: as §1
# Gal(a1-3)Gal = molecular target: Gal(a1-3)Gal
# Procedure, shortened: as §1
# [7] = molecular target: Gal(a1-3)Gal(b1-4)[Fuc(a1-3)]GlcNAc
# Procedure, shortened: as §1
# Gal(a1-4)Gal(b1-4)GlcNAc = molecular target: Gal(a1-4)Gal(b1-4)GlcNAc
# Procedure, shortened: as §1
# [8] = molecular target: Gal(b1-3)GlcNAc(b1-3)Gal(b1-3)GlcNAc
# Procedure, shortened: as §1
# [9] = molecular target: Gal(b1-3)GlcNAc(b1-3)Gal(b1-4)GlcNAc
# Procedure, shortened: as §1
# [10] = molecular target: Gal(b1-3)[Fuc(a1-4)]GlcNAc(b1-3)Gal(b1-4)GlcNAc
# Procedure, shortened: as §1
# [11] = molecular target: Gal(b1-4)GlcNAc(b1-3)[Gal(b1-4)GlcNAc(b1-6)]GalNAc
# Procedure, shortened: as §1
# [12] = molecular target: Gal(b1-4)GlcNAc(b1-6)Gal(b1-4)GlcNAc(b1-6)GalNAc
# Procedure, shortened: as §1
# [13] = molecular target: Gal(b1-4)GlcNAc(b1-6)GalNAc
# Procedure, shortened: as §1
# GalNAc(b1-3)GalNAc = molecular target: GalNAc(b1-3)GalNAc
# Procedure, shortened: as §1
# [14] = molecular target: GlcNAc(b1-3)[GlcNAc(b1-6)]Gal(b1-4)GlcNAc
# Procedure, shortened: as §1
# [15] = molecular target: Man(a1-2)Man(a1-2)Man(a1-3)Man
# Procedure, shortened: as §1
# Neu5Ac(a2-3)Gal = molecular target: Neu5Ac(a2-3)Gal
# Procedure, shortened: as §1
# [16] = molecular target: Neu5Ac(a2-3)Gal(b1-3)[Fuc(a1-4)]GlcNAc(b1-3)Gal(b1-4)[Fuc(a1-3)]GlcNAc
# Procedure, shortened: as §1
# [17] = molecular target: Neu5Ac(a2-3)Gal(b1-4)GlcNAc(b1-6)[Gal(b1-3)]GalNAc
# Procedure, shortened: as §1
# [18] = molecular target: Neu5Ac(a2-3)Gal(b1-4)[Fuc(a1-3)]GlcNAc
# Procedure, shortened: as §1
# [19] = molecular target: Neu5Ac(a2-8)Neu5Ac(a2-8)Neu5Ac(a2-3)Gal(b1-4)Glc
# Procedure, shortened: as §1
# [20] = molecular target: Neu5Gc(a2-6)Gal(b1-4)GlcNAc
# Procedure, shortened: as §1
# [21] = molecular target: Fuc(a1-2)Gal(b1-3)GlcNAc(b1-3)Gal(b1-4)Glc
# Procedure, shortened: as §1
# [22] = molecular target: Fuc(a1-2)Gal6S(b1-4)GlcNAc
# Procedure, shortened: as §1
# [23] = molecular target: Fuc(a1-3)[Gal(b1-4)]GlcNAc(b1-2)Man(a1-3)[Fuc(a1-3)[Gal(b1-4)]GlcNAc(b1-2)Man(a1-6)]Man(b1-4)GlcNAc(b1-4)GlcNAc
# Procedure, shortened: as §1
# [24] = molecular target: Fuc(a1-3)[Gal(b1-4)]GlcNAc(b1-2)Man(a1-6)[Gal(b1-4)GlcNAc(b1-2)Man(a1-3)]Man(b1-4)GlcNAc(b1-4)GlcNAc
# Procedure, shortened: as §1
# [25] = molecular target: Fuc(a1-3)[GalNAc(b1-4)]GlcNAc
# Procedure, shortened: as §1
# Fuc(b1-3)GlcNAc = molecular target: Fuc(b1-3)GlcNAc
# Procedure, shortened: as §1
# Gal(a1-3)GalNAc = molecular target: Gal(a1-3)GalNAc
# Procedure, shortened: as §1
# [26] = molecular target: Gal(b1-3)GlcNAc(b1-3)Gal(b1-4)Glc
# Procedure, shortened: as §1
# [27] = molecular target: Gal(b1-3)[Neu5Ac(a2-6)]GlcNAc(b1-6)Gal(b1-4)Glc
# Procedure, shortened: as §1
# [28] = molecular target: Gal(b1-4)GlcNAc(b1-6)[Gal(b1-3)]GalNAc
# Procedure, shortened: as §1
# Gal6S(b1-4)Glc6S = molecular target: Gal6S(b1-4)Glc6S
# Procedure, shortened: as §1
# Gal6S(b1-4)GlcNAc6S = molecular target: Gal6S(b1-4)GlcNAc6S
# Procedure, shortened: as §1
# [29] = molecular target: GlcNAc(a1-6)Gal(b1-4)GlcNAc
# Procedure, shortened: as §1
# [30] = molecular target: GlcNAc(b1-3)[GlcNAc(b1-6)]GlcNAc(b1-4)GlcNAc
# Procedure, shortened: as §1
# [31] = molecular target: Man(a1-2)Man(a1-2)Man(a1-3)[Man(a1-2)Man(a1-3)[Man(a1-2)Man(a1-6)]Man(a1-6)]Man(b1-4)GlcNAc(b1-4)GlcNAc
# Procedure, shortened: as §1
# [32] = molecular target: Man(a1-2)Man(a1-2)Man(a1-6)[Man(a1-3)]Man
# Procedure, shortened: as §1
# [33] = molecular target: Man(a1-2)Man(a1-3)[Man(a1-2)Man(a1-6)]Man
# Procedure, shortened: as §1
# [34] = molecular target: Man(a1-2)Man(a1-3)[Man(a1-3)[Man(a1-6)]Man(a1-6)]Man(b1-4)GlcNAc(b1-4)GlcNAc
# Procedure, shortened: as §1
# [35] = molecular target: Neu5Ac(a2-3)Gal(b1-3)GalNAc(b1-4)[Neu5Ac(a2-3)]Gal(b1-4)Glc
# Procedure, shortened: as §1
# [36] = molecular target: Neu5Ac(a2-3)Gal(b1-3)GlcNAc
# Procedure, shortened: as §1
# [37] = molecular target: Neu5Ac(a2-3)Gal(b1-4)GlcNAc
# Procedure, shortened: as §1
# [38] = molecular target: Neu5Ac(a2-8)Neu5Ac(a2-8)Neu5Ac(a2-3)[GalNAc(b1-4)]Gal(b1-4)Glc
# Procedure, shortened: as §1
binder,measurement,setting,value
B1,glycan array binding signal (z-score),Fuc(a1-2)Gal,-0.273
same,glycan array binding signal (z-score),[1],-0.186
same,glycan array binding signal (z-score),[2],-0.185
same,glycan array binding signal (z-score),[3],0.005
same,glycan array binding signal (z-score),[4],-0.133
same,glycan array binding signal (z-score),[5],2.81
same,glycan array binding signal (z-score),[6],-0.142
same,glycan array binding signal (z-score),Gal(a1-3)Gal,-0.238
same,glycan array binding signal (z-score),[7],0.093
same,glycan array binding signal (z-score),Gal(a1-4)Gal(b1-4)GlcNAc,-0.141
same,glycan array binding signal (z-score),[8],-0.279
same,glycan array binding signal (z-score),[9],2.01
same,glycan array binding signal (z-score),[10],1.28
same,glycan array binding signal (z-score),[11],2.02
same,glycan array binding signal (z-score),[12],-0.238
same,glycan array binding signal (z-score),[13],1.34
same,glycan array binding signal (z-score),GalNAc(b1-3)GalNAc,-0.245
same,glycan array binding signal (z-score),[14],-0.324
same,glycan array binding signal (z-score),[15],-0.085
same,glycan array binding signal (z-score),Neu5Ac(a2-3)Gal,-0.347
same,glycan array binding signal (z-score),[16],0.188
same,glycan array binding signal (z-score),[17],-0.36
same,glycan array binding signal (z-score),[18],-0.257
same,glycan array binding signal (z-score),[19],-0.295
same,glycan array binding signal (z-score),[20],-0.363
B2,glycan array binding signal (z-score),Fuc(a1-2)Gal,-0.209
same,glycan array binding signal (z-score),[21],5.47
same,glycan array binding signal (z-score),[22],-0.185
same,glycan array binding signal (z-score),[23],-0.194
same,glycan array binding signal (z-score),[24],-0.185
same,glycan array binding signal (z-score),[25],-0.254
same,glycan array binding signal (z-score),Fuc(b1-3)GlcNAc,-0.209
same,glycan array binding signal (z-score),Gal(a1-3)GalNAc,-0.225
same,glycan array binding signal (z-score),[26],4.71
same,glycan array binding signal (z-score),[9],-0.264
same,glycan array binding signal (z-score),[27],4.11
same,glycan array binding signal (z-score),[11],-0.246
same,glycan array binding signal (z-score),[13],-0.228
same,glycan array binding signal (z-score),[28],-0.196
same,glycan array binding signal (z-score),Gal6S(b1-4)Glc6S,-0.209
same,glycan array binding signal (z-score),Gal6S(b1-4)GlcNAc6S,-0.172
same,glycan array binding signal (z-score),[29],-0.245
same,glycan array binding signal (z-score),[30],-0.297
same,glycan array binding signal (z-score),[31],8.87
same,glycan array binding signal (z-score),[32],4.66
same,glycan array binding signal (z-score),[33],4.86
same,glycan array binding signal (z-score),[34],0.23
same,glycan array binding signal (z-score),[35],-0.244
same,glycan array binding signal (z-score),[36],-0.217
same,glycan array binding signal (z-score),[37],-0.24
same,glycan array binding signal (z-score),[38],-0.24
